Data from PubChem BioAssay (NCI).
Several values for one entry are separate records, joined by “and”; a condition that tells them apart may be missing. Equal entries are not always repeated. This is part of a sample that, as a whole, favours compounds with a hit. Of some 79,000 tested, about 15% had one in any assay. Activity calls are given as the source filed them. Cut-off read from the data, not from the text of the source: active = growth inhibition above about 70%; inactive = the rest. Where a SMILES comes first, the peptide text is derived from it. [ ]: non-standard residue; d: D form. The star is where a group is joined. Cbz = O=C(OCc1ccccc1)*; Nva = CCC[CH](N)C(=O)O

How the values were obtained:
[1] = NCI Yeast Anticancer Drug Screen. Data for the rad50 strain (AID 155);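 note: 0% = growth of vehicle-only cultures of the same strain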; conditions: S. cerevisiae rad50 strain growth inhibition, active compounds read high; at 50.0 µM unless noted
Summary of the method: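 Relative growth inhibition (compound vs vehicle) was measured in yeast with a defined repair-gene alteration.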

[2] = NCI Yeast Anticancer Drug Screen. Data for the mec2-1 strain (AID 157); conditions: S. cerevisiae mec2-1 strain, active compounds read high; at 50.0 µM unless noted
Summary of the method: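 Vehicle-treated cultures served as reference for growth inhibition of compound-exposed mec2-1 yeast.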

[3] = NCI Yeast Anticancer Drug Screen. Data for the sgs1 mgt1 strain (AID 161);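 note: 0% = growth of cultures given vehicle only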; conditions: S. cerevisiae sgs1 mgt1 strain, active compounds read high; at 50.0 µM unless noted
Summary of the method: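 Inhibition of yeast growth, normalised to vehicle-treated controls, is reported for a strain bearing genetic alterations in DNA damage repair.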

[4] = NCI Yeast Anticancer Drug Screen. Data for the cln2 rad14 strain (AID 165);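 note: 0% = growth equal to vehicle treated cultures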; conditions: S. cerevisiae cln2 rad14 strain, active compounds read high; at 50.0 µM unless noted
Summary of the method: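 Each compound was tested on cln2 rad14 yeast. Inhibition of growth was calculated against vehicle-exposed controls.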

[5] = NCI Yeast Anticancer Drug Screen. Data for the bub3 strain (AID 167); conditions: S. cerevisiae bub3 mutant strain, active compounds read high; at 50.0 µM unless noted
Summary of the method: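 Screening used yeast with an engineered genetic alteration affecting cell cycle control. Compound-exposed cultures were compared with vehicle cultures, and reduced growth was taken as inhibition.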

[6] = NCI Yeast Anticancer Drug Screen. Data for the mlh1 rad18 strain (AID 175); conditions: S. cerevisiae mlh1 rad18 strain growth inhibition, active compounds read high; at 50.0 µM unless noted
Summary of the method: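 Vehicle-treated cultures served as the reference for growth inhibition in a yeast strain carrying DNA damage repair alterations exposed to each compound.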

Measured: growth inhibition

CCCCSCC(N)CO (centres undefined)
inactive: [1] 9.05% | [2] 5.2% | [3] 10.7% | [4] -34.2% | [5] 0.55% | [6] 1.75%

CC1=NN2C(c3ccc([N+](=O)[O-])cc3)=CSC2=NC(C)(C)C1
inactive: [1] 20.6% | [2] -5.6% | [3] 5.7% | [4] -5% | [5] -4.95% | [6] -11.6%

COc1cc(C)c(O)c(C(=O)O)c1
inactive: [1] -3.7% | [2] -7.65% | [3] 2.25% | [4] 0.05% | [5] -1.45% | [6] -4.25%

CCN(CC)CCn1c2ccccc2c(=O)c2c(OC)ccc(OC)c21
inactive: [1] 54.4% | [2] 8.05% | [3] 15.8% | [4] 16.6% | [5] 16.8% | [6] 50.9%

CCCC(NC(=O)OCc1ccccc1)C(=O)NC(CC(C)C)C(N)=O (centres undefined) (Cbz-[Nva]-Leu-NH2; configuration not given here)
inactive: [1] 12.9% | [2] 2.35% | [3] 5% | [4] 22.2% | [5] 6.55% | [6] 5.15%

Oc1[nH]c2ccccc2c1N=NC(=S)Nc1ccccc1
inactive: [1] 12.6% | [2] 2.5% | [3] -2.3% | [4] -13.1% | [5] -11.4% | [6] -4.75%

CCCCC(NC(=O)c1ccc2ccccc2n1)C(=O)O (centres undefined)
inactive: [1] -0.35% | [2] 9% | [3] 1.5% | [4] 7.35% | [5] -8.7% | [6] 20.2%

CCC(=O)CC(=O)CCC(=O)Nc1ccc(Cl)cc1C
inactive: [1] -72.2% | [2] -15.4% | [3] -11.6% | [4] -55.2% | [5] -12.4% | [6] -9.55%

CC1(C)OC(CI)C(COS(C)(=O)=O)O1 (centres undefined)
inactive: [1] 3.7% | [2] 3.2% | [3] 3.7% | [4] -25.2% | [5] -11.3% | [6] -2.25%

CN(C)C(=S)Oc1ccc(-c2c(-c3ccccc3)oc3ccc4ccccc4c23)cc1
inactive: [1] 28.2% | [2] -4.05% | [3] 7.95% | [4] 10.8% | [5] -0.1% | [6] 9.4%

C[C@@]1(O)C2CC3CC1(c1ccccc1)CC(/C3=N/O)/C2=N\O (some centres undefined)
inactive: [1] -14.3% | [2] -17.6% | [3] -1.8% | [4] 26.2% | [5] -16.7% | [6] 8.3%

O=C(O)CC(O)(c1ccccc1)c1ccccc1
inactive: [1] 0.05% | [2] -1.7% | [3] -5.05% | [4] -7.9% | [5] 1.4% | [6] 0%

O=S(=O)(Nc1nccs1)c1ccc(NCc2c3ccccc3nc3cc(Cl)ccc23)cc1
inactive: [1] 13.3% | [2] 3.15% | [3] 9.75% | [4] -6.65% | [5] -0.2% | [6] 25.8%

Cc1c([N+](=O)[O-])cc(C(C)(C)C)c(OC(=O)c2ccccc2)c1[N+](=O)[O-]
inactive: [1] 41.5% | [2] 24.7% | [3] 41% | [4] 16.3% | [5] 25.4% | [6] 20.4%

O=C(O)/C=C/C(=O)NCCCCCCNC(=O)/C=C/C(=O)O
inactive: [1] 4.55% | [2] -26.4% | [3] 2% | [4] -8.7% | [5] -16.9% | [6] -15.1%

O=C1c2ccccc2C(=O)N1CCCCCCCCCCN1C(=O)c2ccccc2C1=O
inactive: [1] 33% | [2] -10.3% | [3] 17.3% | [4] 2.75% | [5] -3.75% | [6] -7.15%

CC1(C)CC([NH-])(C(=O)O)CC(C)(C)N1O.CC1(C)CC([NH-])(C(=O)O)CC(C)(C)N1O.[Zn+2]
inactive: [1] -1.45% | [2] -17.1% | [3] -2.25% | [4] -41.9% | [5] 1.5% | [6] -7.4%

COC1=CC(=O)C2CC=CC(CC(=O)O)C2(C)C1=O (centres undefined)
inactive: [1] -0.95% | [2] -2.4% | [3] -0.35% | [4] -21.9% | [5] 7.3% | [6] 4.5%

CCO[C@@H]1OC(=O)[C@H]2C(c3ccc(Cl)cc3)=NO[C@@H]12
inactive: [1] -13.4% | [2] -33.7% | [3] 0.05% | [4] 3.6% | [5] 29.8% | [6] -4.9%

Cc1nc(Nc2ccc(Cl)cc2)c2cnn(-c3ccc(Cl)cc3)c2n1
inactive: [1] -1.9% | [2] -2.25% | [3] -7.95% | [4] -41% | [5] -2.3% | [6] -5.05%

O=C1N=CN=C2C=CC(Cl)=C(I)C12 (centres undefined)
inactive: [1] 0.85% | [2] 16.1% | [3] 19.5% | [4] 5.35% | [5] 29.9% | [6] 4.15%

CC(=O)Nc1ccc(S(N)(=O)=O)cc1
inactive: [1] 16.6% and -34.8% | [2] 15.6% and 8.55% | [3] 16.1% and 21.3% | [4] 12% and -4.55% | [5] 1.75% and -3.65% | [6] 13.6% and 37%

COC(=O)c1ccccc1NS(=O)(=O)c1ccc(Cl)cc1
inactive: [1] 42.2% | [2] 66.1% | [4] 47.8%
active: [3] 75.7% | [5] 93% | [6] 82.2%

CC(=O)OC1OC(COC(c2ccccc2)(c2ccccc2)c2ccccc2)C(OC(C)=O)C(OC(C)=O)C1OC(C)=O (centres undefined)
inactive: [1] 12.8% | [2] -8.6% | [3] -6.15% | [4] 6.4% | [5] 1.7% | [6] 24.6%

NCCSS(=O)(=O)O
inactive: [1] 3.25% | [2] 4.45% | [3] -17.7% | [4] -41.5% | [5] 0.45% | [6] -24.9%

O=C(NCCCCCSC(=O)c1ccccc1)c1ccccc1
inactive: [1] -0.35% | [2] 4.6% | [3] 7.95% | [4] 13.8% | [5] 15.7% | [6] -4%

Cc1cccc(C)c1NC(=O)Nc1ccccc1C(N)=O
inactive: [1] 4.85% | [2] 22.8% | [3] 35.5% | [4] -6.75% | [5] 17.1% | [6] -17.4%

O=[N+]([O-])c1cccc(/C=C/c2ccnc3ccccc23)c1
inactive: [1] 10.2% | [2] -13.1% | [3] 2.95% | [4] 5.65% | [5] 19.4% | [6] 4.15%

CS/C(C)=N/OC(=O)NCCCCNc1ccc(N=[N+]=[N-])cc1
inactive: [1] 13.9% | [2] -4.15% | [3] 5.4% | [4] 36.7% | [5] 4.5% | [6] 0.6%

Cc1cc(C(=O)O)cc(C)c1N(C)C=O
inactive: [1] -0.8% | [2] 6.25% | [3] 3.15% | [4] 2.35% | [5] -1.05% | [6] 4.45%

N=c1oc(-c2ccccc2)cc2ccccc12
inactive: [1] 29.8% | [2] -9.4% | [3] -12.3% | [4] -45.8% | [5] 15.6% | [6] 11.7%

NC1CCCC2CCC(N)C12 (centres undefined)
inactive: [1] 17.9% | [2] 15.6% | [3] 20.8% | [4] 24.6% | [5] 10.7% | [6] 20.2%

CCCCCC(Br)C(Br)CC(Br)C(Br)CC(Br)C(Br)CCCCC(=O)O (centres undefined)
inactive: [1] 11.2% | [2] -5.8% | [3] 9.6% | [4] -31.9% | [5] -0.7% | [6] 22.6%

COc1ccc2nc3cccc([N+](=O)[O-])c3c(NC(C)CN(C)C)c2c1 (centres undefined)
inactive: [1] 52% | [2] 35.9% | [3] 54.1% | [4] 64.3% | [5] 26.4% | [6] 42.9%

COc1ccc(C(=O)Oc2ccccc2C(C)=O)cc1
inactive: [1] -2.65% | [2] -7.05% | [3] 0.7% | [4] -24.6% | [5] -5.6% | [6] -12.8%

CSc1cccc(NC(=S)NC(=O)c2ccccc2)c1
inactive: [1] -0.25% | [2] -8.15% | [3] -0.65% | [4] -2.4% | [5] 2.55% | [6] -17.4%

Cc1cc2ccccc2cn1
inactive: [1] 1% and 29.1% | [2] -23.1% and 16.6% | [3] 5.55% and 19.2% | [4] -30.6% and -34.1% | [5] 5.95% and 10.8% | [6] 4.75% and 24.6%

C/C(=N/NC(N)=S)c1ccc([N+](=O)[O-])cc1
active: [1] 75.7%
inactive: [2] -8.8% | [3] -8.6% | [4] -64.7% | [5] -12.4% | [6] -2.3%

Cc1ccc(Nc2nc(-c3ccc(-c4ccc([N+](=O)[O-])cc4)o3)cs2)cc1
inactive: [1] 20.5% | [2] 19.5% | [3] 31.8% | [4] 31.5% | [5] 28.7% | [6] 44%
